A selection: hits, their analogues and other compounds. The true share with any hit is near 12%.
JMJD2A Tudor inh – inhibitors of human JMJD2A Tudor domain; O75164; AlphaScreen JMJD2A-Tudor / H3K4me3 peptide binding; Potency, µM (highest dose often 114 µM), for the others: at the top dose activity change, negative = inhibition, actives largely listed as inhibitors; actives 4.4% (n = 390,000); AID 504339; further: on the % scale 0 is the no-effect control and ±100 the full control effect; nearly all actives have a fitted effect of over 50% in size
HP1b binding inh – inhibitors of HP1-beta chromodomain binding to methylated histone tails | actives 0.56% (n = 390,000) | P83916 | AlphaScreen HP1-beta / biotin-H3K9me3 peptide binding | Potency, µM (titrated, usually from 114 µM), without a hit: at the top dose activity change, negative = inhibition, actives largely listed as inhibitors; further: nearly all actives have a fitted effect of over 70% in size
Target sequence (P83916 whole entry, looked up): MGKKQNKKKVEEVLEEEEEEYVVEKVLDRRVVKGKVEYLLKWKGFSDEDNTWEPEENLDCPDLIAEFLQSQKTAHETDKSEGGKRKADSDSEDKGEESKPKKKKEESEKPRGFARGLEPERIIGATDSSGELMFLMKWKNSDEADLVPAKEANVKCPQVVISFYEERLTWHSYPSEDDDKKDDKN
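HP1-beta protein (50 nM final) preincubated 30 min at room temperature with biotinylated H3(1-18)K9me3 peptide (50 nM) in PBS pH 7.4, 0.01% Tween-20, then compound added for 30 min. AlphaScreen streptavidin donor/nickel chelate acceptor beads (10 ug/mL final), 30 min dark, luminescence read.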
Sfp inh – blocks B. subtilis Sfp PPTase activity; Q9F4F7; Biochemical Sfp PPTase activity, qHTS; Potency, µM, for the others: largest response in the series, negative = inhibition, hits mostly inhibitors; actives 3.5% (n = 310,000); AID 1490;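 further: the enzyme is Sfp with the accession as filed and its product quenches rhodamine fluorescence; 0% = enzyme reaction without inhibitor and -100% = no enzyme wells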
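Step 1, compound plus 15 nM Sfp-PPTase, 15 min, room temperature. Step 2, add rhodamine-CoA (5 uM) and BHQ-2-YbbR (12.5 uM). Step 3, read 525/598 nm fluorescence at 0 and 30 min.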
BAZ2B block – inhibitors of human BAZ2B bromodomain; Q9UIF8; AlphaScreen BAZ2B-H3K14Ac peptide displacement; Potency, µM (titrated, usually from 114 µM), inactives show at the highest dose activity change, negative = inhibition, usual class: inhibitors; actives 4.4% (n = 360,000); AID 504333; further: on the % scale 0 is the no-effect control and ±100 the full control effect; nearly all actives have a fitted effect of over 60% in size
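BAZ2B 50 nM plus b-H3(5-23)K14Ac 50 nM, PBS pH 7.4/0.01% Tween-20, 30 min RT; compound added (max 110 uM), 30 min RT; streptavidin donor/Ni-chelate acceptor beads 10 ug/mL final, 20 min dark; AlphaScreen read.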
PLK1 PBD block – inhibitors of human PLK1 polo-box domain binding; AID 720504; Plk1 PBD binding of FITC phosphopeptide, fluorescence polarization; actives 2.8% (n = 360,000); P53350; Potency, µM, without a hit: max response, negative = inhibition, actives largely listed as inhibitors; further: series mostly up to about 57 µM; on the % scale 0 is the no-effect control and ±100 the full control effect; nearly all actives have a fitted effect of over 65% in size
G9a inh – inhibitors of human histone lysine methyltransferase G9a; Q96KQ7; G9a H3K9 monomethylation, AlphaScreen, 2 h; Potency, µM (top dose mostly 102 µM), inactives show at the highest dose activity, negative = inhibition, most hits filed as inhibitors; actives 8.8% (n = 350,000); further: on the % scale 0 is the no-effect control and ±100 the full control effect; nearly all actives have a fitted effect of over 75% in size
Target sequence (Q96KQ7 913-1193 limits assumed): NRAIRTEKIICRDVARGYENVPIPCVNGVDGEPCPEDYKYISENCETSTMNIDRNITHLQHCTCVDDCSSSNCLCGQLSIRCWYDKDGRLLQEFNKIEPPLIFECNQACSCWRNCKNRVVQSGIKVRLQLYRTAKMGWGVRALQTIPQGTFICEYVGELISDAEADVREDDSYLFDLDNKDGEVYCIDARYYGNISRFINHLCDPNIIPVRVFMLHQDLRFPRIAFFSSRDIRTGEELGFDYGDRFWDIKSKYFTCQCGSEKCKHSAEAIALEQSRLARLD
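Using a bead-based AlphaScreen, monomethylated H3K9 product from 2 h room-temperature reactions (G9a 20 nM, peptide 500 nM, SAM 20 uM) was detected with 0.5 ug/mL rabbit anti-H3K9me1 antibody.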
The depositor's hits bear a star; [ ] = dose if it differs, or a comment. The call rests on the fitted dose curve; in most records, active means well fitted curve in the direction sought with a large enough effect; inconclusive means small, poorly fitted or top-dose-only effect, or another doubt; inactive means no such curve, though single readings can be large; an effect the other way counts as inactive or inconclusive. Potency means the concentration at half of the fitted maximal effect.

What do the screens show for `O=C(CCC(=O)N1CCOc2ccccc21)NCCN1CCOCC1`?
JMJD2A Tudor inh: -10%; HP1b binding inh: 19%; Sfp inh: 6%; BAZ2B block: 14%; PLK1 PBD block: 0%; G9a inh: 19%

Results for O=C(Nc1ccc(NC(=O)c2cccs2)cc1)c1ccc(Br)cc1 ?
JMJD2A Tudor inh: -5%; HP1b binding inh: 22%; BAZ2B block: 0%; G9a inh: -10%[59 µM]

How did C=CCNc1oc(-c2ccc(-c3ccccc3)cc2)nc1C#N do in these assays?
JMJD2A Tudor inh: 79µM*; HP1b binding inh: 18%

How did COc1ccc(C(=O)N(Cc2ccc(N(C)C)cc2)Cc2ccco2)cc1Cl do in these assays?
JMJD2A Tudor inh: 35µM*; HP1b binding inh: inconclusive; BAZ2B block: 20µM*; G9a inh: inconclusive

What do the screens show for `CC1CC[C@@]2(C(=O)O)CC[C@]3(C)C(=CCC4[C@@]5(C)CCC(O)C(C)(C)C5CC[C@@]43C)C2C1C` (some centres undefined)?
Sfp inh: 19%

How did COCCNC(=O)/C(C#N)=C/c1ccc(O)cc1 do in these assays?
JMJD2A Tudor inh: -6%; HP1b binding inh: 31%; Sfp inh: 7%; BAZ2B block: 5%; PLK1 PBD block: -4%

How did Cc1cc(OCCOCCNCc2ccccc2)ccc1C(C)C do in these assays?
JMJD2A Tudor inh: 20µM*; HP1b binding inh: inconclusive; Sfp inh: 79µM*; BAZ2B block: inconclusive; PLK1 PBD block: 3%; G9a inh: 10µM*

How did Cc1ccc(C(=O)Nc2cccc(C(=O)OCc3cc(=O)n4nc(C5CC5)sc4n3)c2)cc1 do in these assays?
JMJD2A Tudor inh: -25%; HP1b binding inh: 6%; BAZ2B block: -4%; G9a inh: 3%[59 µM]

Results for Cc1ccc(NC2c3ncccc3C(=O)N2Cc2cccs2)cc1 (centres undefined) ?
JMJD2A Tudor inh: 14µM*; HP1b binding inh: -10%; Sfp inh: -9%; PLK1 PBD block: 21µM*; G9a inh: 45µM*

Results for COc1cc(C(=O)NCC(c2cccs2)S(=O)(=O)c2cccs2)cc(OC)c1OC (centres undefined) ?
JMJD2A Tudor inh: -5%; HP1b binding inh: 22%; BAZ2B block: 0%; G9a inh: -5%[59 µM]

How did COc1ccc(NC(=O)c2cccnc2)cc1 do in these assays?
JMJD2A Tudor inh: -8%; HP1b binding inh: 30%; Sfp inh: 33%; BAZ2B block: 6%; PLK1 PBD block: -9%; G9a inh: 51%

Results for CCOC(=O)c1cccc(NC(=O)CCc2nnc3ccc(N4CCN(C)CC4)nn23)c1 ?
JMJD2A Tudor inh: -32%; HP1b binding inh: 20%; Sfp inh: 13%; BAZ2B block: -2%; PLK1 PBD block: 24µM*; G9a inh: 9%

Results for O=C(NCc1ccco1)c1cnn2c(C(F)(F)F)cc(-c3cccs3)nc12 ?
JMJD2A Tudor inh: -6%; HP1b binding inh: 16%; Sfp inh: 32µM*; PLK1 PBD block: -12%; G9a inh: -4%[59 µM]

How did COc1ccc(C(=O)NC(=S)NNC(=O)c2cccc(C)c2)cc1 do in these assays?
JMJD2A Tudor inh: -32%; HP1b binding inh: -16%; PLK1 PBD block: inconclusive

What do the screens show for `CCn1c(C)c(C)c2cc(C(=O)N3CCc4ccccc4C3)ccc21`?
JMJD2A Tudor inh: 40µM*; HP1b binding inh: inconclusive; Sfp inh: -18%; BAZ2B block: 22µM*; PLK1 PBD block: -10%; G9a inh: 45µM*

What do the screens show for `CCC(c1nnnn1CCc1ccccc1)N1CCN(C(=O)c2ccco2)CC1` (centres undefined)?
JMJD2A Tudor inh: -19%; HP1b binding inh: 24%; Sfp inh: 4%; BAZ2B block: 50µM*; PLK1 PBD block: -4%; G9a inh: 50µM*

How did CCCCCOC(=O)CSc1nc2c(c(=O)[nH]c(=O)n2C)n1Cc1ccc(Cl)cc1 do in these assays?
JMJD2A Tudor inh: -15%; HP1b binding inh: 9%; Sfp inh: inconclusive; BAZ2B block: 3%; PLK1 PBD block: inconclusive; G9a inh: 40µM*

How did Cc1ccc(S(=O)(=O)N/N=C/c2cc([N+](=O)[O-])ccc2O)cc1[N+](=O)[O-] do in these assays?
JMJD2A Tudor inh: inconclusive; HP1b binding inh: -14%; Sfp inh: inconclusive; BAZ2B block: inconclusive; PLK1 PBD block: -24%; G9a inh: 50µM*

Results for CN1CCN(C2=C(NS(=O)(=O)c3ccccc3)C(=O)c3ccccc3C2=O)CC1 ?
JMJD2A Tudor inh: -16%; HP1b binding inh: 1%; Sfp inh: -11%; BAZ2B block: inconclusive; PLK1 PBD block: -28%; G9a inh: 28µM*

How did CN(C)c1nc(C=C(C#N)C#N)c(Cl)n1-c1ccc(F)cc1 do in these assays?
JMJD2A Tudor inh: -18%; HP1b binding inh: 16%; Sfp inh: 8%; BAZ2B block: -22%; PLK1 PBD block: 15µM*; G9a inh: inconclusive

What do the screens show for `CCOc1ccc(S(=O)(=O)N/N=C(\C)Cc2ccc(OC)cc2)cc1`?
JMJD2A Tudor inh: -15%; HP1b binding inh: 17%; Sfp inh: 10%; BAZ2B block: inconclusive; PLK1 PBD block: -4%; G9a inh: 40µM*

Results for CC(C)n1cc(/C=N/Nc2ccc(Cl)c(C(=O)O)c2)c2ccccc21 ?
Sfp inh: -9%; BAZ2B block: 45µM*; G9a inh: 10µM*

How did Cc1ccccc1Nc1nnc(SCC(=O)Nc2ccccc2[N+](=O)[O-])s1 do in these assays?
JMJD2A Tudor inh: inconclusive; HP1b binding inh: inconclusive; Sfp inh: 4%; BAZ2B block: inconclusive; PLK1 PBD block: -21%; G9a inh: 45µM*

Results for O=C(O)c1cccc(N2C(=O)CCC2=O)c1 ?
Sfp inh: 4%; BAZ2B block: -32%

How did O=C(NNC(=O)c1cccc(C(F)(F)F)c1)c1ccncc1 do in these assays?
JMJD2A Tudor inh: -18%; HP1b binding inh: 15%; Sfp inh: 16%; BAZ2B block: inconclusive; PLK1 PBD block: -5%; G9a inh: 25µM*

Results for Cc1cccc(N2CCN(C(=O)c3ccc4c(c3)c(C)c(C)n4C)CC2)c1C ?
JMJD2A Tudor inh: -2%; HP1b binding inh: inconclusive; BAZ2B block: 0%; G9a inh: -4%[59 µM]

Compound activity deposited in PubChem by National Center for Advancing Translational Sciences (NCATS).
